GPT2 inh = Primary qHTS assay for inhibitors of Glutamate pyruvate transaminase 2 (GPT2); Alanine aminotransferase 2 (Homo sapiens), Q8TD30; Recombinant GPT2, coupled pyruvate oxidase/HRP Amplex Red fluorescence; Potency, µM (doses to about 57.7 µM), without a hit: at the highest dose activity change, negative = inhibition, usual class: inhibitors; actives 0.25% (n = 100,000); note: nearly all actives have a fitted effect of over 60% in size
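Fluorescence read-out: pyruvate from GPT2 turnover coupled to pyruvate oxidase, HRP and Amplex Red (0.2mM ThPP, 0.2U/mL PO and HRP, 50uM Amplex final). Substrates 250uM a-KG, 2mM L-alanine; enzyme 10ng/uL; 30 min RT.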
NPR1 antag = Natriuretic polypeptide receptor (hNpr1) antagonism - Primary qHTS | Atrial natriuretic peptide receptor 1 (Homo sapiens), P16066 | HEK293 hNpr1 GloSensor cGMP, ANP-stimulated luminescence | Potency, µM (highest dose often 46.3 µM), without a hit: at the highest dose activity change, negative = inhibition, usual class: inhibitors | actives 1.6% (n = 76,000) | AID 1347048, 2019; calls by dose curve; note: nearly all actives have a fitted effect of over 60% in size
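HEK293 cells stably expressing human Npr1 and cGMP GloSensor pGS-40F, loaded 2 h with 2% GloSensor reagent, given compound 30 min at room temperature. Luminescence read before and 20 min after 0.1 nM hNppA.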
FLuc inh = Firefly luciferase inhibition profiling of diverse chemical library using quantitative high-throughput screening; purified P. pyralis luciferase, luminescence, biochemical; Potency, µM (titrated, usually from 115 µM), hits mostly inhibitors; Luciferin 4-monooxygenase (Photinus pyralis), P08659; actives 2.5% (n = 76,000); AID 1347043, 2019; note: nearly all actives have a fitted effect of over 65% in size
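Biochemical qHTS: compound (6-point titration) added to 10uM D-luciferin plus 10uM ATP in Tris acetate pH 7.5 buffer with Mg, Tween-20 and BSA, then purified enzyme at 10nM; light output imaged.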
3T3 cytotox = Cytotoxic Profiling in NIH 3T3 Cell Line of Diverse Libraries Using Quantitative High-Throughput Screening; NIH 3T3 viability, CellTiter-Glo ATP luminescence, 48-72 h; Potency, µM (highest dose often 96.7 µM), inactives show at the top dose activity change, negative = cytotoxicity, usual class: inhibitors; actives 4.3% (n = 94,000); note: nearly all actives have a fitted effect of over 55% in size
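Cytotoxicity is measured as loss of cellular ATP: NIH 3T3 cells (400/well) are exposed to compound for 48 or 72 hr at 37 °C, then CellTiter-Glo luminescence is imaged after 10 min at room temperature.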
HEK cytotox = Cytotoxic Profiling in HEK 293 Cell Line of Diverse Libraries Using Quantitative High-Throughput Screening | HEK 293 viability, ATP luminescence (CellTiter-Glo), 48-72 h | Potency, µM (highest dose often 115 µM), for inactives: at the top dose activity change, negative = cytotoxicity, hits mostly inhibitors | actives 6.6% (n = 94,000); note: nearly all actives have a fitted effect of over 60% in size
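ATP-coupled CellTiter-Glo luminescence served as viability read-out, recorded 10 min after reagent addition at room temperature. HEK 293 cells, 250 cells/well, had been incubated with pintool-transferred compound for 48 or 72 hr at 37 degree Celsius.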
* hit, by the source's call; [ ] = another dose, or the depositor's remark. An excerpt weighted towards active compounds, which were near 10% of everything screened. Unless noted, calls come from the whole dose curve; as a rule, active = well fitted curve in the direction sought with a large enough effect; inconclusive = small, poorly fitted or top-dose-only effect, or another doubt; inactive = no such curve, though single readings can be large; an effect the other way counts as inactive or inconclusive. % is set by controls: 0 for no effect and ±100 for the full control effect; potency is the fitted concentration of half-maximal effect.

`O=C(NCCN1CCOCC1)c1ccc(-c2ccc(N3CCSCC3)nc2)cc1` gave GPT2 inh -8%, NPR1 antag -14%, FLuc inh inconclusive, 3T3 cytotox -7% and HEK cytotox inconclusive.
Cc1ccc(Cl)cc1NC(=O)Cn1c(C)cc2nc3n(c(=O)c21)CCCC3 was read as GPT2 inh -5%, NPR1 antag -19%, FLuc inh inactive, 3T3 cytotox inconclusive and HEK cytotox inconclusive.
For CN(C)c1cccc(NC(=O)Cc2c[nH]c3ncc(-c4cccnc4)cc23)c1 the results were GPT2 inh 4%[88.5 µM], NPR1 antag -25%[70.6 µM], FLuc inh inactive, 3T3 cytotox inconclusive and HEK cytotox inconclusive.
`Cc1ccc2nc(CO[C@H]3CN(C(=O)C4CCOCC4)C[C@H]3F)[nH]c2c1` gave GPT2 inh inconclusive, NPR1 antag -3%[70.6 µM], FLuc inh inactive, 3T3 cytotox 3%[138 µM] and HEK cytotox -8%[172 µM].
`COC1CCC12CCN(S(=O)(=O)c1cccc(F)c1)CC2` (stereo not given) gave GPT2 inh inactive, 3T3 cytotox -13% and HEK cytotox -1%.
Screening Cc1nc(-c2ccc(Cl)cc2)n(Cc2ccccc2)c(=O)c1CCO returned GPT2 inh inactive, NPR1 antag -2%, FLuc inh inactive, 3T3 cytotox inconclusive and HEK cytotox 45µM*.
O=C(c1cccc(Cl)c1)N1CC(CNc2cccnc2)C2(C1)CN(c1ccccc1)C2 (stereo not given) was read as GPT2 inh -9%[88.5 µM], NPR1 antag -3%[70.6 µM], FLuc inh inactive, 3T3 cytotox inconclusive and HEK cytotox inconclusive.
Screening Fc1ccc(-c2cnc([C@@H]3COCCN3Cc3ccccc3F)[nH]2)c(F)c1 returned GPT2 inh 1%[88.5 µM], NPR1 antag -30%[70.6 µM], FLuc inh inactive, 3T3 cytotox inconclusive and HEK cytotox 100µM*.
COCCNC(=O)[C@@H]1Cc2cn(Cc3cccnc3)c3cccc(c23)[C@H](CC(C)C)N1 was read as GPT2 inh inconclusive, NPR1 antag -3%[70.6 µM], FLuc inh inactive, 3T3 cytotox inconclusive and HEK cytotox 45µM*.
O=C(CN1C(=O)COc2ccc(C(=O)COc3ccccc3Cl)cc21)NCC1CCCO1 (stereo not given) was read as GPT2 inh inactive, NPR1 antag -20%, FLuc inh inactive, 3T3 cytotox 3% and HEK cytotox -13%.
Screening CC(=O)N1CCN(C(=O)C[C@@H]2CCNC[C@@H]2Cc2cc(-c3ccccc3)on2)CC1 returned GPT2 inh inactive, NPR1 antag -20%[70.6 µM], FLuc inh inactive, 3T3 cytotox 0%[138 µM] and HEK cytotox -6%[172 µM].
Screening O=C(Nc1cccc(F)c1)N1Cc2[nH]cnc2C[C@H]1c1nc(-c2ccc(Cl)cc2)no1 returned GPT2 inh 4%, NPR1 antag -15%, FLuc inh 40µM*, 3T3 cytotox inconclusive and HEK cytotox 79µM*.
Screening Cc1nn2c(c1-c1ccccc1-c1ccccc1)N(C(=O)Cc1ccccn1)CCC2 returned GPT2 inh -7%[88.5 µM], NPR1 antag -10%[70.6 µM], FLuc inh inactive, 3T3 cytotox -4%[138 µM] and HEK cytotox inconclusive.
`O=C(c1ccc(-n2cnnn2)cc1O)N1CCCC(CCc2ccc(F)cc2)C1` (stereo not given) gave GPT2 inh -7%, NPR1 antag inconclusive, FLuc inh inactive, 3T3 cytotox inconclusive and HEK cytotox 35µM*.
Screening O=C(C[C@@H]1CCNC[C@@H]1Cc1cc(CSc2ccccc2)on1)NC1CCCCC1 returned GPT2 inh inactive, NPR1 antag -4%[70.6 µM], FLuc inh inactive, 3T3 cytotox 100µM* and HEK cytotox 89µM*.
CCN(C(=O)CCC(=O)N1CCc2nc3cc(-c4ccc(OC)cc4)[nH]n3c(=O)c2C1)c1ccccc1 was read as GPT2 inh 0%, NPR1 antag -2%, FLuc inh 16µM*, 3T3 cytotox inconclusive and HEK cytotox inconclusive.
`O=C(Cn1c(=O)oc2ccccc21)N1CCCC(Cc2noc(-c3ccccc3)n2)C1` (stereo not given) gave GPT2 inh inactive, NPR1 antag 7%, FLuc inh 40µM*, 3T3 cytotox -22% and HEK cytotox inconclusive.
Screening O=C(NCc1ccc(F)cc1)c1cn2cc(-c3ccc(C(F)(F)F)cc3)sc2n1 returned GPT2 inh inconclusive, 3T3 cytotox inconclusive and HEK cytotox 50µM*.
`COc1cccc(CN2C[C@H]3[C@H](C2)[S+](=O)([O-])C(C)(C)C(=O)N3CCOc2ccccc2)c1` gave GPT2 inh -1%, NPR1 antag -2%, FLuc inh inactive, 3T3 cytotox -19% and HEK cytotox inconclusive.
`COc1ccc(S(=O)(=O)NC[C@@H]2C=C(C)[C@H](CC(=O)N3CCN(c4ccccn4)CC3)C[C@H]2C(C)C)cc1` gave GPT2 inh -6%, NPR1 antag -17%, FLuc inh inactive, 3T3 cytotox 8.9µM* and HEK cytotox inconclusive.
CC1=C[C@@H](CN(C)CCO)[C@H](C(C)C)C[C@H]1Cc1nnc(-c2ccc(N(C)C)cc2)o1 was read as GPT2 inh -12%[88.5 µM], NPR1 antag -1%[70.6 µM], FLuc inh inactive, 3T3 cytotox 40µM* and HEK cytotox 63µM*.
`COCCN1Cc2nc(-c3cnn(Cc4ccccc4)c3)ccc2OCC1=O` gave GPT2 inh -2%[88.5 µM], NPR1 antag -18%[70.6 µM], FLuc inh inactive, 3T3 cytotox 45µM* and HEK cytotox inconclusive.
`Fc1ccc2nc(CO[C@H]3CN(Cc4cnc5ccccc5c4)C[C@H]3F)[nH]c2c1` gave GPT2 inh -2%[88.5 µM], NPR1 antag inconclusive, FLuc inh inactive, 3T3 cytotox inconclusive and HEK cytotox 71µM*.
For O=C(NCCc1ccccc1F)C1CCN(c2nccc(Nc3ccccc3F)n2)CC1 the results were GPT2 inh -1%, 3T3 cytotox inconclusive and HEK cytotox 32µM*.

Screening results from PubChem BioAssay.
